The record followed here is PubChem BioAssay AID1220 (Sanford-Burnham Center for Chemical Genomics, 2008).

About 1,300 (0.68%) of roughly 190,000 compounds were called active. The sample as a whole holds a higher share of actives than the screen did. A number with no mark means an inactive call. Cut-off read from the data, not from the text of the source: active = inhibition above about 50%; inactive = the rest.

Sequence of Mannose-6-phosphate isomerase (Homo sapiens) (P34949 whole entry, looked up): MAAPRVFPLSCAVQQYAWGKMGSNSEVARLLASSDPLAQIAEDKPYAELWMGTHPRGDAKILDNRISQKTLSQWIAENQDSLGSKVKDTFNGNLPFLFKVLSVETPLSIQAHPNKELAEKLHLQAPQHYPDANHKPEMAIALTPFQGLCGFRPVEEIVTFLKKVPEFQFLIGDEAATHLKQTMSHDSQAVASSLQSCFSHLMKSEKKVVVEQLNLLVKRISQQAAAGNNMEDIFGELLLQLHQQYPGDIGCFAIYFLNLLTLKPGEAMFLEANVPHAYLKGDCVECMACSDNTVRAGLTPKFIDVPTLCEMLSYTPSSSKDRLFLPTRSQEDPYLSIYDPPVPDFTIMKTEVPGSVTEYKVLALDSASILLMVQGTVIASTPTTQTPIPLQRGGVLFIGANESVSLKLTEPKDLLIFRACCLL

This test concerns the target Mannose-6-phosphate isomerase (Homo sapiens) (UniProt P34949). The test is described as follows: human PMI inhibitors, high substrate, primary screen, biochemical, fluorescence intensity, high mannose 6-phosphate (AID 1220). Conditions: recombinant PMI enzyme, coupled fluorescence intensity; at 20 µM; hits give high values.
Regarding `COc1cc(-c2nc3ccccn3c2/N=C/c2ccccc2)ccc1O`, the inhibition was 14.6%.
The result for `CC(=O)N1CCN=C1SCc1ccc(C)cc1` reads 5.8%; that for `COc1ccccc1NCC(=O)N/N=C(\C)c1ccc(Br)s1`, 11.6%; that for `Cc1nn(-c2ccccc2)c2c1C1(C(=O)N(C(C)C)c3ccccc31)C(C#N)=C(N)O2` (centres undefined), 24.1%.
Under `O=C(N/N=C/c1ccc2c(c1)OCO2)c1sc2cccc(Cl)c2c1Cl` stands 12.6%; under `CCOc1ccc(N/C(C)=C\C(=O)c2ccc3c(c2)OCCO3)cc1`, 61.4% (active); under `Cc1ccccc1NC(=S)NCc1ccc(Cl)cc1`, 9.2%.
As to `Cc1ncoc1C(=O)Nc1ccccc1-c1ccccc1`, the inhibition was -4.1%.
Under `Cc1cccc(-c2n[nH]c(=S)n2C)c1` stands -8.8%; under `Cc1ccc(NC(=O)c2cc3ccccc3o2)cc1S(=O)(=O)N(C)C`, 36.9%.
With `c1cc(Nc2cccc3nccnc23)c2nccnc2c1`, the inhibition was 54.4% (active).
For `CCOc1cc(NC(=S)NCCCN2CCOCC2)c(OCC)cc1NC(=O)c1ccccc1C`, the inhibition was 47.3%.
For the compound `NC(=O)C1(N2CCCCC2)CCN(Cc2ccc(F)cc2)CC1`, the inhibition is 1.7%.
Take `O=S(=O)(Cc1ccccc1Cl)N1CCCC1`: the inhibition is 8.9%.
The result for `C/C(=N\NC(=O)CNc1cccc2ccccc12)c1ccc(Br)s1` reads 52% (active).
In the case of `C=CCn1c(C)cc(C)c(C#N)c1=O`, the inhibition is -6.4%.
For `COc1ccccc1NC(=O)c1ccc(-c2ccccc2F)o1`, the inhibition is -0.4%.
For the compound `Cc1cc(C)c(S(=O)(=O)Cc2ccccc2)c(=O)[nH]1`, the inhibition is -13%.
In the case of `COCCCNC(=O)c1cc2cc(Br)ccc2oc1=O`, the inhibition was -0.9%.
Turning to `Cc1c(C(=O)NCC2CCCO2)oc2ccc3c(c12)C(=O)CC(C)(C)O3` (centres undefined), the inhibition is 7.4%.
Regarding `Cc1ccc(O)c(-c2cc(C(F)(F)F)[nH]n2)c1`, the inhibition was 3.7%.
The result for `O=C(O)CCNC(=O)/C(=C/C=C/c1ccccc1)NC(=O)c1ccccc1` reads -0.9%.
Under `C=CCc1cccc(/C=N/NC(=O)CNc2ccccc2)c1O` stands -4.5%.
The result for `CN(C)c1ccc(/C=N/O)cc1` reads 44.3%; that for `COc1cc(C(=O)ON=C2C=C(C)C(=O)C(C)=C2)cc(OC)c1OC`, 59.8% (active).
Turning to `CCOC(=O)C(NC(=O)NC1CCCCC1)(c1ccccc1)C(F)(F)F` (centres undefined), the inhibition is -5.1%.
Take `CN(N)c1ccc2c(C(F)(F)F)cc(C(F)(F)F)nc2n1`: the inhibition was -11.3%.
With `COc1ccc(N2CSC3=C(C#N)C(c4cc(OC)c(OC)cc4OC)CC(=O)N3C2)c(OC)c1` (centres undefined), the inhibition was 36.9%.
With `CNC(=S)N(Cc1ccco1)Cc1cc2cc3c(cc2[nH]c1=O)OCCO3`, the inhibition was 52.2% (active).
Under `COC(=O)c1ccc(NC(=S)NC2c3ccccc3CC2O)cc1` (centres undefined) stands 15.2%.
As for `COc1ccc(C(=O)N/N=C/c2c(CO)cnc(C)c2O)cc1`, the inhibition was -36.3%.
On to `CCOC(=O)Cn1cc(/C=C/[N+](=O)[O-])c2ccccc21`, for which the inhibition was 8.7%.
Under `COc1ccc(-c2csc(/C(C#N)=C\c3ccc(OC)c([N+](=O)[O-])c3)n2)cc1` stands 3.4%; under `CCOC(=O)CNC(=O)CSc1nnc(-c2ccco2)n1N`, 6.3%.
Under `CC(=O)c1c(C)oc2c1C(=O)c1ccccc1C2=O` stands -9.9%; under `CCN(CCO)C1CC(=O)N(c2ccccc2C)C1=O` (centres undefined), -11.3%.
Under `CCCC(=O)c1cc(F)c(N2CCN(S(=O)(=O)c3ccccc3)CC2)cc1C` stands 14.8%; under `CCCCc1cc(=O)oc2cc(C)cc(O)c12`, 7.5%; under `C/C(=N\NC(=O)CNc1cccc(C)c1)c1ccc(Br)s1`, 14.6%.
For the compound `O=C(O)C1CC=CCC1C(=O)Nc1cccc(C(=O)N2CCCCC2)c1` (centres undefined), the inhibition is -20.1%.
The result for `CCOC(=O)c1nn(-c2ccc(C)cc2)c(=O)c2c(N)scc12` reads 61.7% (active).
The result for `O=S(=O)(Nc1ccc(N2CCOCC2)cc1)c1ccc(Cl)s1` reads -4.9%.
Turning to `CCCC(=O)NC(c1ccc(N(C)C)cc1)c1c(O)ccc2ccccc12` (centres undefined), the inhibition was 54.8% (active).
Turning to `CNCC(O)COc1cccc(OC)c1` (centres undefined), the inhibition is 9.8%.
The result for `O=C1/C(=C\c2ccco2)CCC/C1=C\c1ccco1` reads -57.2%.
For the compound `Cc1nnc(Sc2cc(NCCCO)c([N+](=O)[O-])c3nonc23)s1`, the inhibition is 39.9%.
The result for `COc1cc(C2C(C#N)=C(N)Oc3c2ccc2ccccc32)ccc1OCC(=O)Nc1cccc(C)c1` (centres undefined) reads 53.4% (active).
Under `COc1ccc(N2C(=O)N(Cc3cccc(F)c3)c3ccccc3S2(=O)=O)cc1` stands 0.3%; under `O=C(O)C1CCC(Cn2c(SCc3cc(=O)n4cc(Br)ccc4n3)nc3ccsc3c2=O)CC1` (centres undefined), 5.7%.
Regarding `COc1cc(O)c(NC(C)=O)c2nonc12`, the inhibition is 62.4% (active).
Regarding `COc1ccc(N2CSC3=C(C#N)C(c4cc(OC)ccc4OC)CC(=O)N3C2)c(OC)c1` (centres undefined), the inhibition is 55.5% (active).
The result for `CCN(C(=O)COc1ccccc1[N+](=O)[O-])C1CCS(=O)(=O)C1` (centres undefined) reads -4%.
Under `COCCn1c(N)c(C(=O)OCc2ccccc2)c2nc3ccccc3nc21` stands 49.4%.
Consider `Cc1ccccc1CN(C)CC(=O)Nc1c(C)cccc1C(C)C`, for which the inhibition was 0.5%.
Under `c1cncc(CSc2ccc(-c3cccnc3)nn2)c1` stands -3.2%; under `COC(=O)C(N)Cc1ccc(O)cc1` (centres undefined), -2.8%; under `O=[N+]([O-])c1ccc(N=Cc2ccc(Br)c([N+](=O)[O-])c2)cc1`, 7.8%.
Under `CN(C)CCCN(Cc1cc2cc3c(cc2[nH]c1=O)OCO3)C(=S)NCc1ccco1` stands 30.6%; under `c1ccc(-c2nc3ccccc3[nH]2)nc1`, 15.7%; under `Cc1oc2c(c1C(=O)N1CCC(C)CC1)C(=O)c1ccccc1C2=O`, 54.7% (active).
For `O=C(COC(=O)c1ccncc1)Nc1cc(Cl)ccc1Cl`, the inhibition is 93.2% (active).
Turning to `CCOC(=O)c1cccc(NC(=O)CN(c2ccc(OC)cc2)S(=O)(=O)c2c(C)noc2C)c1`, the inhibition is 19.2%.
The result for `O=C(/C(=N/N=C/c1ccc(O)c(O)c1)c1ccccc1)c1ccccc1` reads 24.9%; that for `CCn1c(Cc2cccs2)nnc1SCC(=O)NC(C)(C)C`, -5.7%; that for `CCCCn1c(NC(=O)c2ccccc2)nc2ccccc21`, -3.6%.
In the case of `COc1ccc2c(c1)CCc1cnc(N)nc1-2`, the inhibition is 60% (active).
Turning to `Oc1ccc(Cl)cc1N=Cc1sc2ccccc2c1Cl`, the inhibition was 55.5% (active).
`O=C(O)c1cc(S(=O)(=O)N2CCOCC2)ccc1N1CCOCC1`: the inhibition is -9.3%.
Under `CC(=O)c1cc2c(C)c(C(=O)c3ccccc3)oc2cc1O` stands 8.2%.
Under `CCc1ccc(C(=O)NN(C(=O)c2ccc(CC)cc2)C(C)(C)C)cc1` stands 14.2%; under `CCCC1CCC(=NNC(=O)OC(C)(C)C)CC1` (centres undefined), 2.1%.
The result for `Cc1c(NC(=O)Oc2ccccc2)sc(=S)n1C` reads -4.6%; that for `COc1ccc(CCNC(=O)CCCn2nc(C)c([N+](=O)[O-])c2C)cc1OC`, 8.3%.
`CC(C)c1ccc(OC(=O)NCCO)cc1`: the inhibition was 9.1%.
Under `Cc1ccn(-c2cc(O)c(-n3ccc(C)n3)cc2O)n1` stands 13.9%; under `Cn1c(SCC(=O)N/N=C/C=C/c2ccco2)nc2ccccc21`, 45.7%; under `Cc1ccc(S(=O)(=O)N2CCOCC2)cc1C(=O)Nc1ccccn1`, 4.2%.
Under `Cc1ccccc1Nc1nnc(SCC(=O)NC(=O)Nc2ccc3c(c2)OCCO3)s1` stands 3.7%; under `Cc1ccc(N/C=C2\CCCCC2=O)c(C)c1`, -0.6%.
Under `CCN(CC)S(=O)(=O)c1cccc(NC(=O)COC(=O)c2n[nH]c(=O)c3ccccc23)c1` stands 53.3% (active).
For `CC(C)N1C(=O)S/C(=C/c2ccc3c(c2)n(C)c(=O)n3C)C1=O`, the inhibition is 7.6%.
Under `COc1ccc(COc2ccc(C3C(S(=O)(=O)c4ccccc4)CON3C)cc2OC)cc1` (centres undefined) stands -2.4%; under `Cc1ccc(NC(=O)c2ccc(F)c(S(=O)(=O)N3CCOCC3)c2)cc1F`, 0.5%.
On to `Cc1c(NC(=S)NC(NC(=O)C(C)C)C(Cl)(Cl)Cl)c(=O)n(-c2ccccc2)n1C` (centres undefined), for which the inhibition is 1.4%.
Under `COc1cc(/C=C(\C#N)c2nc3ccccc3s2)ccc1OCC(=O)Nc1ccccc1` stands -0.3%.
Under `Cc1cccc(/C=N/NC(=O)CNc2cccc3ccccc23)n1` stands 61.8% (active).
Under `CCn1c(SCC(=O)N2CCCCC2C)nc2ccsc2c1=O` (centres undefined) stands -3.6%.
With `O=C(N/N=C/c1ccco1)C1CC1c1ccccc1` (centres undefined), the inhibition was 0.2%.
Under `COc1cc(NC(=O)CSc2nc3ccccc3c(=O)n2C)ccc1NC(=O)c1ccco1` stands 22.5%; under `Cc1ccc(N(Cc2ccc([N+](=O)[O-])cc2)C(=O)c2ccco2)cc1C`, 4.7%; under `CCOC(=O)/C(=C/c1ccc(OC(=O)c2ccccc2)cc1)C(C)=O`, 4.7%.
For `CC(C)C(=O)Nc1ncc2c(n1)CC(c1cccs1)CC2=O` (centres undefined), the inhibition is 4%.
Take `CCOC(=O)/C(C#N)=C/c1cc2ccc(C)cc2nc1Cl`: the inhibition was 21.5%.
Regarding `CCN(CC)c1ccc(NC2=C(Cl)C(=O)c3ccccc3C2=O)cc1`, the inhibition was 56.9% (active).
With `CCOC(=O)c1ccc(Cn2cnc3ccccc3c2=O)cc1`, the inhibition is 11.7%.
The result for `O=c1oc2c(CN3CCOCC3)c(O)ccc2c2ccccc12` reads 0.8%.
As to `Cc1ccc(S(=O)(=O)O/N=C2\CCCc3ccccc32)cc1`, the inhibition was -0.1%.
The result for `CCOC(=O)c1ccc(NC2OC(=O)c3ccccc32)cc1` (centres undefined) reads -0.5%; that for `CCc1cccc(NC(=O)Cn2cc(C=O)c3ccccc32)c1`, -9.7%.
